From PubChem BioAssay AID1159580 (chemical genetic matrix, 2015)
About 2,000 (36%) of roughly 5,500 compounds were called active. Another 18% or so got no clear call; they are omitted. Rule as the data show it: active = normalized growth mostly below about 0.91 (no sharp cut-off); inconclusive = no clear call, values can overlap the other calls; inactive = mostly above about 0.92. The list shows a part of the results.

Assay: chemical genetic growth profiling, strain panel (AID 1159580);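 also: tested at 20 µM; growth read once vehicle control cultures reached saturation at 30 °C; 1 = growth at the plate median or of vehicle wells; lower values mean less growth of the strain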
Details: growth OD
[1] = S. cerevisiae deletion strains, locus YAL013W, strain DEP1, active compounds read low
[2] = S. cerevisiae deletion strains, locus YBR229C, strain ROT2, active compounds read low
[3] = S. cerevisiae deletion strains, locus YDL101C, strain DUN1, active compounds read low
[4] = S. cerevisiae deletion strains, locus YDR150W, strain NUM1, active compounds read low
[5] = S. cerevisiae deletion strains, locus YEL061C, strain CIN8, active compounds read low
[6] = S. cerevisiae deletion strains, locus YGR078C, strain PAC10, active compounds read low
[7] = S. cerevisiae deletion strains, locus YGR229C, strain SMI1, active compounds read low
[8] = S. cerevisiae deletion strains, locus YHR030C, strain SLT2, active compounds read low
[9] = S. cerevisiae deletion strains, locus YHR087W, strain rtc3, active compounds read low
[10] = S. cerevisiae deletion strains, locus YJL187C, strain SWE1, active compounds read low
[11] = S. cerevisiae deletion strains, locus YJR043C, strain POL32, active compounds read low
[12] = S. cerevisiae deletion strains, locus YJR075W, strain HOC1, active compounds read low
[13] = S. cerevisiae deletion strains, locus YKL190W, strain CNB1, active compounds read low
[14] = S. cerevisiae deletion strains, locus YLR039C, strain RIC1, active compounds read low
[15] = S. cerevisiae deletion strains, locus YLR058C, strain SHM2 (second series), active compounds read low
[16] = S. cerevisiae deletion strains, locus YLR085C, strain ARP6, active compounds read low
[17] = S. cerevisiae deletion strains, locus YLR262C, strain YPT6, active compounds read low
[18] = S. cerevisiae deletion strains, locus YML094W, strain GIM5, active compounds read low
[19] = S. cerevisiae deletion strains, locus YMR219W, strain ESC1, active compounds read low
[20] = S. cerevisiae deletion strains, locus YMR263W, strain SAP30, active compounds read low
[21] = S. cerevisiae deletion strains, locus YNL153C, strain GIM3, active compounds read low
[22] = S. cerevisiae deletion strains, locus YNL298W, strain CLA4 (second series), active compounds read low
[23] = S. cerevisiae deletion strains, locus YNL322C, strain KRE1, active compounds read low
[24] = S. cerevisiae deletion strains, locus YNR030W, strain Alg12, active compounds read low
[25] = S. cerevisiae deletion strains, locus YPL055C, strain LGE1, active compounds read low
[26] = S. cerevisiae deletion strains, locus YPL241C, strain CIN2, active compounds read low
[27] = S. cerevisiae deletion strains, locus YPR135W, strain CTF4, active compounds read low
[28] = S. cerevisiae strains, strain wild type, active compounds read low
[29] = S. cerevisiae deletion strains, locus YMR307W, strain GAS1, active compounds read low
[30] = S. cerevisiae deletion strains, locus YNL128W, strain TEP1, active compounds read low
[31] = S. cerevisiae deletion strains, locus YCL061C, strain MRC1, active compounds read low

Measured: normalized growth

CC1=C(OS(=O)(=O)c2cc(C)c(Cl)cc2Cl)C(=O)CC1
inactive: [1] 0.993 | [2] 0.956 | [3] 0.968 | [4] 0.986 | [5] 1 | [6] 0.98 | [7] 0.968 | [8] 0.85 | [9] 0.974 | [10] 0.986 | [11] 0.991 | [12] 0.984 | [13] 0.976 | [14] 0.849 | [15] 0.968 | [16] 0.955 | [17] 0.866 | [18] 1 | [19] 0.985 | [20] 0.977 | [21] 0.971 | [22] 0.914 | [23] 0.97 | [24] 0.968 | S. cerevisiae deletion strains, locus YOL006C, strain TOP1, active compounds read low 0.897 | [26] 0.98 | [27] 0.87
active: [25] 1.24 [resistant]

COc1ccccc1N1CCN(S(=O)(=O)c2cc(C)c(Cl)cc2C)CC1
inactive: [1] 0.985 | [2] 0.991 | [3] 0.957 | [4] 0.958 | [5] 0.994 | [6] 0.97 | [8] 1.01 | [9] 0.959 | [10] 0.991 | [11] 1 | [12] 0.989 | [13] 0.987 | [14] 0.981 | [15] 0.988 | [16] 1.01 | [17] 0.976 | [18] 0.958 | [19] 1 | [20] 1 | [21] 0.996 | [22] 0.982 | [23] 0.994 | [24] 0.982 | [25] 0.953 | [26] 1.06 | [27] 0.874 | [28] 0.985

c1ccc2sc(C3(N4CCCCC4)CCCCC3)cc2c1
inactive: [1] 0.964 | S. cerevisiae deletion strains, locus YAL040C, strain CLN3, active compounds read low 1.01 | S. cerevisiae deletion strains, locus YCL061C, strain MRC1 (second series), active compounds read low 0.995 | [4] 1 | S. cerevisiae deletion strains, locus YDR363W, strain ESC2, active compounds read low 0.937 | S. cerevisiae deletion strains, locus YER002W, strain NOP16, active compounds read low 1.01 | [6] 0.983 | [7] 0.93 | [20] 1 | [29] 0.976 | [30] 0.988 | [21] 1.01 | S. cerevisiae deletion strains, locus YNL175C, strain NOP13, active compounds read low 1.03 | S. cerevisiae deletion strains, locus YNL197C, strain WHI3, active compounds read low 0.986 | S. cerevisiae deletion strains, locus YNL224C, strain SQS1, active compounds read low 1 | S. cerevisiae deletion strains, locus YOR083W, strain WHI5 (second series), active compounds read low 1.04 | [25] 0.907

COc1cc(/C=C2\NC(=O)NC2=O)ccc1O
inactive: [1] 1 | [2] 0.965 | [31] 1 | [3] 0.982 | [4] 0.963 | [5] 0.956 | [6] 0.977 | [8] 0.873 | [9] 1.04 | [10] 0.982 | [11] 0.997 | [12] 0.976 | [13] 0.986 | [14] 0.918 | [15] 0.98 | [16] 0.941 | [17] 0.945 | [18] 0.989 | [19] 0.974 | [20] 0.998 | [29] 1.07 | [30] 0.993 | [21] 0.98 | [22] 0.968 | [23] 0.996 | [24] 1.01 | [25] 0.999 | [26] 0.975 | [27] 0.945 | [28] 0.948

COc1cc(O)c(C(=O)/C=C/c2ccc(OC)c(O)c2)c(OC)c1
active: S. cerevisiae deletion strains, locus YAL026C, strain drs2, active compounds read low 0.906 | S. cerevisiae deletion strains, locus YBR009C, strain hhf1, active compounds read low 0.846 | S. cerevisiae deletion strains, locus YBR023C, strain chs3, active compounds read low 0.912 | S. cerevisiae deletion strains, locus YDR195W, strain ref2 1.17 [resistant] | S. cerevisiae deletion strains, locus YDR392W, strain spt3, active compounds read low 0.413 | S. cerevisiae deletion strains, locus YER155C, strain BEM2 (second series), active compounds read low 0.765 | S. cerevisiae deletion strains, locus YGL253W, strain hxk2, active compounds read low 0.806 | S. cerevisiae deletion strains, locus YHR142W, strain chs7, active compounds read low 0.712 | S. cerevisiae deletion strains, locus YJL095W, strain BCK1 (second series), active compounds read low 0.86 | S. cerevisiae deletion strains, locus YJL129C, strain trk1, active compounds read low 0.852 | S. cerevisiae deletion strains, locus YJL164C, strain tpk1, active compounds read low 0.842 | S. cerevisiae deletion strains, locus YJL166W, strain qcr8, active compounds read low 0.799 | [10] 0.914 | S. cerevisiae deletion strains, locus YKL160W, strain elf1, active compounds read low 0.893 | S. cerevisiae deletion strains, locus YLL001W, strain dnm1, active compounds read low 0.891 | S. cerevisiae deletion strains, locus YLL026W, active compounds read low 0.857 | S. cerevisiae deletion strains, locus YLR027C, strain aat2, active compounds read low 0.841 | S. cerevisiae deletion strains, locus YLR221C, strain rsa3, active compounds read low 0.79 | S. cerevisiae deletion strains, locus YLR258W, strain gsy2, active compounds read low 0.903 | S. cerevisiae deletion strains, locus YLR262C, strain YPT6 (second series), active compounds read low 0.752 | S. cerevisiae deletion strains, locus YLR320W, strain mms22, active compounds read low 0.793 | S. cerevisiae deletion strains, locus YML120C, strain ndi1, active compounds read low 0.828 | S. cerevisiae deletion strains, locus YMR058W, strain fet3, active compounds read low 0.847 | S. cerevisiae deletion strains, locus YMR205C, strain PFK2, active compounds read low 0.845 | S. cerevisiae deletion strains, locus YNL071W, strain lat1, active compounds read low 0.566 | S. cerevisiae deletion strains, locus YOR070C, strain gyp1, active compounds read low 0.895 | S. cerevisiae deletion strains, locus YOR083W, strain WHI5, active compounds read low 0.859 | S. cerevisiae deletion strains, locus YOR106W, strain vam3, active compounds read low 0.822 | S. cerevisiae deletion strains, locus YOR290C, strain snf2, active compounds read low 0.751 | S. cerevisiae deletion strains, locus YPL051W, strain arl3, active compounds read low 0.856 | S. cerevisiae deletion strains, locus YPL078C, strain atp4, active compounds read low 0.796
inactive: S. cerevisiae deletion strains, locus YAL021C, strain ccr4, active compounds read low 0.994 | S. cerevisiae deletion strains, locus YAL030W, strain snc1, active compounds read low 0.961 | S. cerevisiae deletion strains, locus YBL061C, strain skt5, active compounds read low 0.939 | S. cerevisiae deletion strains, locus YBR171W, strain sec66, active compounds read low 0.993 | S. cerevisiae deletion strains, locus YBR231C, strain swc5, active compounds read low 0.925 | S. cerevisiae deletion strains, locus YBR279W, strain paf1, active compounds read low 0.965 | S. cerevisiae deletion strains, locus YCL011C, strain gbp2, active compounds read low 0.91 | S. cerevisiae deletion strains, locus YCL016C, strain dcc1, active compounds read low 0.971 | [31] 0.954 | S. cerevisiae deletion strains, locus YCL069W, strain vba3, active compounds read low 0.946 | S. cerevisiae deletion strains, locus YCR088W, strain abp1, active compounds read low 0.995 | S. cerevisiae deletion strains, locus YDL005C, strain med2, active compounds read low 1.01 | S. cerevisiae deletion strains, locus YDL040C, strain nat1, active compounds read low 1.01 | S. cerevisiae deletion strains, locus YDR001C, strain nth1, active compounds read low 0.992 | S. cerevisiae deletion strains, locus YDR069C, strain doa4, active compounds read low 1.06 | S. cerevisiae deletion strains, locus YDR137W, strain rgp1, active compounds read low 0.912 | S. cerevisiae deletion strains, locus YDR159W, strain sac3, active compounds read low 0.929 | S. cerevisiae deletion strains, locus YDR297W, strain sur2, active compounds read low 1.01 | S. cerevisiae deletion strains, locus YDR334W, strain swr1, active compounds read low 0.983 | S. cerevisiae deletion strains, locus YDR335W, strain msn5, active compounds read low 0.935 | S. cerevisiae deletion strains, locus YEL003W, strain gim4, active compounds read low 0.927 | S. cerevisiae deletion strains, locus YEL037C, strain rad23, active compounds read low 0.988 | S. cerevisiae deletion strains, locus YEL061C, strain CIN8 (second series), active compounds read low 0.918 | S. cerevisiae deletion strains, locus YER015W, strain faa2, active compounds read low 0.956 | S. cerevisiae deletion strains, locus YER016W, strain bim1, active compounds read low 1.02 | S. cerevisiae deletion strains, locus YER111C, strain swi4, active compounds read low 0.98 | S. cerevisiae deletion strains, locus YFR010W, strain ubp6, active compounds read low 0.959 | S. cerevisiae deletion strains, locus YGL167C, strain pmr1, active compounds read low 1.02 | S. cerevisiae deletion strains, locus YGL173C, strain kem1, active compounds read low 0.939 | S. cerevisiae deletion strains, locus YGL227W, strain vid30, active compounds read low 0.96 | S. cerevisiae deletion strains, locus YGL240W, strain doc1, active compounds read low 0.946 | S. cerevisiae deletion strains, locus YHR013C, strain ard1, active compounds read low 1.02 | S. cerevisiae deletion strains, locus YHR027C, strain rpn1, active compounds read low 0.987 | [8] 0.922 | S. cerevisiae deletion strains, locus YHR079C, strain IRE1, active compounds read low 0.943 | S. cerevisiae deletion strains, locus YJL092W, strain hpr5, active compounds read low 0.957 | S. cerevisiae deletion strains, locus YJL095W, strain BCK1, active compounds read low 0.941 | S. cerevisiae deletion strains, locus YJL115W, strain asf1, active compounds read low 1 | S. cerevisiae deletion strains, locus YJL154C, strain vps35, active compounds read low 1.02 | S. cerevisiae deletion strains, locus YJR066W, strain TOR1, active compounds read low 0.897 | S. cerevisiae deletion strains, locus YKR026C, strain gcn3, active compounds read low 0.992 | S. cerevisiae deletion strains, locus YKR091W, strain srl3, active compounds read low 1.01 | S. cerevisiae deletion strains, locus YLL041C, strain sdh2, active compounds read low 1.01 | S. cerevisiae deletion strains, locus YLR113W, strain HOG1, active compounds read low 0.982 | S. cerevisiae deletion strains, locus YLR342W, strain FKS1, active compounds read low 1 | S. cerevisiae deletion strains, locus YLR357W, strain rsc2, active compounds read low 0.933 | S. cerevisiae deletion strains, locus YLR370C, strain arc18, active compounds read low 0.944 | S. cerevisiae deletion strains, locus YLR384C, strain iki3, active compounds read low 1.03 | S. cerevisiae deletion strains, locus YMR125W, strain sto1, active compounds read low 0.9 | S. cerevisiae deletion strains, locus YMR129W, active compounds read low 0.992 | S. cerevisiae deletion strains, locus YMR231W, strain pep5, active compounds read low 0.98 | S. cerevisiae deletion strains, locus YNL183C, strain NPR1, active compounds read low 0.958 | S. cerevisiae deletion strains, locus YNL209W, strain ssb2, active compounds read low 1.01 | S. cerevisiae deletion strains, locus YNL248C, strain rpa49, active compounds read low 0.909 | S. cerevisiae deletion strains, locus YNL322C, strain KRE1 (second series), active compounds read low 0.997 | S. cerevisiae deletion strains, locus YNR049C, strain mso1, active compounds read low 0.997 | S. cerevisiae deletion strains, locus YOR001W, strain rrp6, active compounds read low 0.905 | S. cerevisiae deletion strains, locus YOR080W, strain dia2, active compounds read low 1.01 | S. cerevisiae deletion strains, locus YOR231W, strain MKK1, active compounds read low 0.931 | S. cerevisiae deletion strains, locus YOR265W, strain rbl2, active compounds read low 0.988 | S. cerevisiae deletion strains, locus YOR270C, strain vph1, active compounds read low 0.833 | S. cerevisiae deletion strains, locus YPL106C, strain sse1, active compounds read low 0.929 | S. cerevisiae deletion strains, locus YPL240C, strain hsp82, active compounds read low 0.976 | S. cerevisiae deletion strains, locus YPL256C, strain CLN2, active compounds read low 0.942
